Source: PubChem BioAssay (NCI)
Compounds without any hit were thinned out: in the full panel of roughly 83,000, 20% have a hit.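 Compound tested at a single concentration for 48 hours in 96-well plates; a percent growth value below 10 was scored as active.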 A number with no mark means an inactive call. Active and inactive are the calls of the source.

Tested on: COLO 205 colon
Assay: NCI-60 one-dose screen, 48 h (100 = growth as untreated, 0 = no growth, -100 = all killed)
Settings: 10 µM unless noted

Row | Compound | growth
1 | CC1(C)c2[nH]c3ccccc3c2C[C@]2(C)[C@H]3CC=C4[C@@H]5C[C@@](C)(C(N)=O)CC[C@]5(C)CC[C@@]4(C)[C@]3(C)CC[C@@H]12 | 58.9%
2 | CCCCCOc1ccc(C(=O)/C(Br)=C/C(=O)O)cc1 | 105%
3 | CC(C)N1CCN(Cc2ccc3c(NNC(=O)c4ccccc4)nc4cc(F)ccc4n23)CC1 | 17.1%
4 | N#Cc1cccc(NC(=O)c2oc3ccccc3c2-c2cnn(-c3ccccc3)c2)c1 | 91.8% [50 µM]
5 | Cc1cccc(N2CCN(CC(O)COc3ccc(Cl)cc3)CC2)c1 (centres undefined) | 98%
6 | CCOC(=O)c1c(C)nc2c(c1N)CC(=O)N2Cc1cc(F)cc(Cl)c1 | 121%
7 | C[C@@H]1CCC[C@H]1CC(N)C(=O)O (some centres undefined) | 116%
8 | O=CC1(C2(C=O)c3ccccc3-c3ccccc32)c2ccccc2-c2ccccc21 | -56% (active)
9 | O=C1Nc2ccc(I)cc2C1=O | 88.9%
10 | CN1CCN(c2ccc(NC(=O)c3nc4ccc5[nH]ncc5c4c4c3CCCC4)cc2C(F)(F)F)CC1 | 59.3%
11 | CN(C)C1CCN(Cc2ccc(NC(=O)c3cncc(C#Cc4cnc(N)c5ncccc45)c3)cc2C(F)(F)F)CC1 | 69.6%
12 | COc1ccc(C/C(C)=C(/c2ccc(OCCN3CCCCC3)cc2)c2ccc(OC(=O)NCc3ccccc3)cc2)cc1 | -90.4% (active)
13 | COc1ccccc1NC(=O)Cn1cc(CN2CCN(c3ccnc4cc(Cl)ccc34)CC2)nn1 | 101%
14 | N=C(N)c1ccc(-c2ccc(-c3ccc(F)cc3)o2)o1 | -76.5% (active)
